# Test results taken from PubChem BioAssay (NCATS).
# Results filed as inconclusive are left out. A call without a number means that no potency is given here. Unmarked numbers belong to inactive results. Activity calls are given as the source filed them. The call rests on the fitted dose curve; in most records, active means well fitted curve in the direction sought with a large enough effect; inconclusive means small, poorly fitted or top-dose-only effect, or another doubt; inactive means no such curve, though single readings can be large; an effect the other way counts as inactive or inconclusive. *1 amine or outer side, *2 acyl side, *3 side chain or, on linkers, in order; H or OH if unused. Where a SMILES comes first, the peptide text is derived from it. Bridges are numbered along the chain shown (N, C = ends). [ ]: non-standard residue; d: D form. The star is where a group is joined. ξ: configuration not given here. ξhTyr(3S-OH,4S-OH,3'-OSO3H) = NC(C(=O)O)[C@H](O)[C@@H](O)c1ccc(O)c(OS(=O)(=O)O)c1; Orn(4R-OH,5R-OH) = O=C([C@H](C[C@@H](O)[C@@H](O)N[*:3])N[*:1])[*:2]; X2 = CCCCCOc1ccc(-c2cc(-c3ccc(C(=O)*)cc3)no2)cc1; X3 = C[C@H]1CN([*:1])C(C(=O)[*:2])[C@H]1O; ξGln(3R-OH) = NC(=O)C[C@@H](O)C(N)C(=O)O; ξTyr(βOH) = NC(C(=O)O)C(O)c1ccc(O)cc1; ξPro(4R-OH) = O=C(O)C1C[C@@H](O)CN1; ξThr(3R) = C[C@@H](O)C(N)C(=O)O
# Assays:
# [1] = target: Calcium and integrin-binding protein 1 (Homo sapiens) (UniProt Q99828); assay: Primary qHTS for Identification of Calcium Integrin Binding Protein 1 (CIB1) Competitor (AID 1508620);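 further: GST tagged CIB1 binding a fluorescein labelled alphaIIb integrin peptide tracer; top concentration of the series differs between compounds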
# Calcium and integrin-binding protein 1 (Homo sapiens), sequence (Q99828 whole entry, looked up): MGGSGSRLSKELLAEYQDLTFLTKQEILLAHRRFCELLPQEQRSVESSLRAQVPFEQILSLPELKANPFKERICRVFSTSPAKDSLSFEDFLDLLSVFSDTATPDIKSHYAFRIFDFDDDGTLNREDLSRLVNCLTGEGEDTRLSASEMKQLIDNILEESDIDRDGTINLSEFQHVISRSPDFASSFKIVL
# Summary of the method: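 CIB1-GST (1 uM final) and compound incubated 15 min at room temperature before adding FITC-alphaIIb peptide tracer (100 nM final). Competition for binding read by fluorescence polarization (ex 480, em 540) after another 15 min at room temperature.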
# [2] = Primary qHTS for inhibitors of nuclear receptor binding SET domain protein 2 (NSD2) in an isogenic RCH-ACV NSD2 p.E1099K mutant (9B) (AID 1645876); further: nearly all actives have a fitted effect of over 70% in size; further: potency means the concentration at half of the fitted maximal effect
# [3] = Primary qHTS for inhibitors of nuclear receptor binding SET domain protein 2 (NSD2) in an RCH-ACV wild type WT cells (2C) (AID 1645877); further: nearly all actives have a fitted effect of over 70% in size; further: potency means the concentration at half of the fitted maximal effect
SMILES,Potency [1],Potency [2],Potency [3],"activity change, negative = viability loss [2]",outcome [3],"activity change, negative = inhibition [1]"
COc1cc(/C=C/C(=O)O[C@H]2C[C@@H]3C(C(=O)O)=CO[C@@H](O[C@@H]4O[C@H](CO)[C@@H](O)[C@H](O)[C@H]4O)[C@@H]3[C@H]2C)ccc1O,inactive,inactive,inactive,,,
COC(O)(CC(C)C)C1Oc2cc(C)[nH]c(=O)c2O1 (configuration not stated),inactive,inactive,inactive,,,
C[C@]1(OC(=O)/C=C/c2ccccc2)C[C@@H](O)[C@]2(O)C=CO[C@@H](O[C@@H]3O[C@H](CO)[C@@H](O)[C@H](O)[C@H]3O)[C@@H]21,inactive,inactive,inactive,,,
CC1=C2C(=O)C=C(CO[C@@H]3O[C@H](CO)[C@@H](O)[C@H](O)[C@H]3O)[C@@H]2[C@H]2OC(=O)[C@H](C)[C@@H]2CC1,inactive,inactive,inactive,,,
O=C(O)CCc1cc2ccoc2cc1O[C@@H]1O[C@H](CO)[C@@H](O)[C@H](O)[C@H]1O,inactive,inactive,inactive,,,
CC1=CC(=O)[C@]2(O[C@@H]3O[C@@H](C)[C@H](O)[C@@H](O)[C@H]3O)C=CO[C@@H](O[C@@H]3O[C@H](CO)[C@@H](O)[C@H](O)[C@H]3O)[C@H]12,inactive,inactive,inactive,,,
CC(=O)O[C@@H]1[C@H](OC(C)=O)C[C@@]2(C)C(CC[C@@H](C)[C@]23Cc2c(O)cc4c(c2O3)CN([C@@H](CCC(=O)O)C(=O)O)C4=O)C1(C)C (some centres not stated),inactive,inactive,inactive,,,
CC(=O)O[C@@H]1C(=O)C(C)=C(CCC(C)CC(=O)O)[C@@]2(C)CCCC(C)(C)C12 (some centres not stated),inactive,inactive,inactive,,,
NC[C@@H]1O[C@@H](O[C@@H]2[C@@H](O[C@@H]3O[C@H](CO)[C@@H](O)[C@H]3O)[C@H](O)[C@@H](N)C[C@H]2N)[C@@H](N)[C@H](O)[C@H]1O,inactive,,,4.31% [at 9.23 µM],inactive [at 9.23 µM],
C[C@@H]1[C@H](O)[C@@H]2OC(=O)C3=C2[C@H](CCC3)[C@@]12C[C@@H](c1ccoc1)OC2=O,inactive,inactive,inactive,,,
CC(=O)OCC1OC(OC2COC(OC3COC(OC4C(OC5C(CO)OC(OC6CCC7(C)C(CCC8(C)C7CC=C7C9CC(C)(C)CCC9(C(=O)OC9OC(CO)C(O)C(O)C9OC9OCC(OC%10OCC(O)(CO)C%10O)C(O)C9O)C(O)CC78C)C6(C)C)C(O)C5O)OCC(O)C4O)C(O)C3O)C(O)C2O)C(OC(=O)/C=C/c2ccccc2)C(O)C1OC(C)=O (configuration not stated),,1.25 µM (active),1.99 µM (active),,,-1.97% [at 12.4 µM]
COc1cc(CO)cc(OC)c1O[C@@H]1O[C@H](CO)[C@@H](O)[C@H](O)[C@H]1O,inactive,inactive,inactive,,,
COc1cc(C(C)=O)ccc1O[C@@H]1O[C@H](CO)[C@@H](O)[C@H](O)[C@H]1O,inactive,inactive,inactive,,,
NC1Nc2ccccc2C1(N)CC1NC(=O)C(Cc2ccccc2)NC(=O)C(Cc2ccccc2)NC1=O (configuration not stated),inactive,inactive,inactive,,,
"CCCCCOc1ccc(-c2cc(-c3ccc(C(=O)N[C@H]4C[C@@H](O)[C@@H](O)NC(=O)C5[C@@H](O)[C@@H](C)CN5C(=O)C([C@H](O)CC(N)=O)NC(=O)C([C@H](O)[C@@H](O)c5ccc(O)c(OS(=O)(=O)O)c5)NC(=O)C5C[C@@H](O)CN5C(=O)C([C@@H](C)O)NC4=O)cc3)no2)cc1 (stereo partly drawn) (X2-[Orn(4R-OH,5R-OH)][ξThr(3R)][ξPro(4R-OH)][ξhTyr(3S-OH,4S-OH,3'-OSO3H)][ξGln(3R-OH)][X3]; lactam 1-C)",inactive,inactive,inactive,,,
C=CC(C)(CC/C=C(\C)C(=O)OC)OC1OC(COC(=O)CC(C)(O)CC(=O)O)C(O)C(O)C1O (configuration not stated),inactive,inactive,inactive,,,
C=C(C(=O)O)[C@@H]1CC[C@H](C)[C@@H]2CC(=O)C(C)=C2C1,inactive,inactive,inactive,,,
CC(C)C1NC(=O)CNC(=O)C2CCCN2C(=O)C(Cc2c[nH]c3ccccc23)NC(=O)CNC(=O)C(C(O)c2ccc(O)cc2)NC(=O)CNC1=O (configuration not stated) (cyclo(G[ξTyr(βOH)]GWPGV); configuration not given here),inactive,inactive,inactive,,,
OC[C@@]1(O)CO[C@@H](OC[C@H]2O[C@@H](Oc3ccccc3)[C@H](O)[C@@H](O)[C@@H]2O)[C@@H]1O,inactive,inactive,inactive,,,
CC(=O)O[C@H]1C[C@@H](O)C(C)(C)C2C[C@@H](OC(C)=O)[C@@]3(C)C4=CCC(C(CO)CC(O)C5OC5(C)C)[C@]4(C)CCC3[C@]21C (some centres not stated),inactive,inactive,inactive,,,
C[C@@H]1C[C@@H](O)[C@@]23CO[C@]2(CO)C[C@@H](O)CC3[C@@]12CC(c1ccoc1)OC2=O (some centres not stated),inactive,inactive,inactive,,,
CC(=O)O[C@@H]1[C@H](O[C@@H]2OC[C@](O)(CO)[C@H]2O)[C@@H](O[C@@H]2O[C@@H](C)[C@H](O)[C@@H](O[C@@H]3O[C@H](CO)[C@@H](O)[C@H](O)[C@H]3O)[C@H]2O)[C@H](OC(=O)[C@]23CCC(C)(C)C[C@H]2C2=CCC4[C@@]5(C)C[C@H](O)[C@H](O[C@@H]6O[C@H](C(=O)O)[C@@H](O)[C@H](O)[C@H]6O)[C@@](C)(C(=O)O)C5CC[C@@]4(C)[C@]2(C)CC3)O[C@@H]1C (some centres not stated),,,,4.2% [at 9.23 µM],inactive [at 9.23 µM],4.9% [at 12.4 µM]
COc1ccc(CCC(=O)O)c(O[C@@H]2O[C@H](CO)[C@@H](O)[C@H](O)[C@H]2O)c1,inactive,inactive,inactive,,,
CC1(C)CC[C@]2(C(=O)O)CC[C@]3(C)C(=CCC4[C@@]5(C)CC[C@H](O)C(C)(C)C5CC[C@]43C)C2C1 (some centres not stated),inactive,inactive,inactive,,,
